Source: PubChem BioAssay
The source made the active and inactive calls. Unless noted, no stated cut-off is given here; in the data, active means inhibition above about 80%; inactive means the rest.

Experiments:
[1] = sensitizers of A549 cells to miR-34 induction, primary screen, imaging, A549 dox-inducible miR-34, nuclei and caspase counts (AID 1347080;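 active means compounds whose cell count with miR-34 switched on is under 0.7 times the count with it off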); details: A549 miR-34 inducible, Hoechst nuclei count, 48 h
[2] = survival rescue of mitochondrial mutant cells in low glucose, primary screen, MELAS cybrids, Rieske KO mouse fibroblasts, CellTiter-Glo (AID 1508586;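 active means mean z-score across replicates of 1.96 or higher in either the MELAS or the Rieske mutant cell line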;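 further: z relative to plate mean and SD of compound and empty wells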)
[3] = LFS_MB_P medulloblastoma growth inhibition, cell-based, chromothripsis tumors, cisplatin or BGB combos (AID 1671449); details: LFS_MB_P medulloblastoma cells;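 further: cells exposed for 96 hours; 0% = vehicle DMSO and 100% = killing by high DMSO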
[4] = HDN33 neuroblastoma growth inhibition, cell-based, chromothripsis tumors, cisplatin or BGB combos (AID 1671450); details: HDN33 neuroblastoma cells, stronger effect = higher value;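 further: cells exposed to compound for four days; 0% = vehicle DMSO and 100% = cell killing by high DMSO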
[5] = ICB984 medulloblastoma cell growth inhibition, synergistic combos for chromothripsis tumors, cisplatin or BGB combos (AID 1671451; call rule not given here;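 further: cells exposed for 96 hours before readout; 0% = vehicle DMSO and 100% = killing by high DMSO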); details: ICB984 medulloblastoma cells, drug combinations, stronger effect = higher value
[6] = LFS_MB_1R medulloblastoma cell growth inhibition, synergistic combos for chromothripsis tumors, cisplatin or BGB combos (AID 1671452); details: LFS_MB_1R medulloblastoma cells, stronger effect = higher value;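 further: cells exposed for 96 hours before readout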
[7] = HTB85 osteosarcoma cell growth inhibition, synergistic combos for chromothripsis tumors, BGB or cisplatin IC20 combos (AID 1671453); details: HTB85 osteosarcoma cells, drug combinations, stronger effect = higher value;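 further: cells exposed for 96 hours before readout; 0% = vehicle DMSO and 100% = high DMSO killing control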
[8] = CRL2098 osteosarcoma cell growth inhibition, synergistic combos for chromothripsis tumors, BGB or cisplatin IC20 combos (AID 1671454); details: CRL2098 osteosarcoma cells, drug combinations, stronger effect = higher value;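 further: cells exposed for 96 h before readout; 0% = vehicle DMSO and 100% = killing by high DMSO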
[9] = HD-MB03 medulloblastoma cell growth inhibition, synergistic combos for chromothripsis tumors, BGB or cisplatin IC20 combos (AID 1671455; in the data active means inhibition above about 83%;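 further: 0% = vehicle DMSO and 100% = high DMSO as cytotoxic control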); details: HD-MB03 medulloblastoma cells, stronger effect = higher value
[10] = UWB1.289 ovarian carcinoma cell growth inhibition, synergistic combos for chromothripsis tumors, BGB or cisplatin combos (AID 1671456); details: UWB1.289 ovarian carcinoma cells, stronger effect = higher value;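 further: cells exposed to compound for four days; 0% = vehicle DMSO and 100% = killing by high DMSO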
[11] = LFS_MB_2R medulloblastoma cell growth inhibition, synergistic combos for chromothripsis tumors, cisplatin combos (AID 1671457); details: LFS_MB_2R medulloblastoma cells, stronger effect = higher value;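 further: cells exposed to compound for four days before readout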
[12] = MDA-MB-436 breast carcinoma cell growth inhibition, synergistic combos for chromothripsis tumors, BGB or cisplatin combos (AID 1671458; call rule not given here;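 further: cells exposed for 96 hours; 0% = vehicle DMSO and 100% = killing by high DMSO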); details: MDA-MB-436 breast carcinoma growth inhibition, drug combinations, stronger effect = higher value
[13] = UWB1.289_BRCA1 ovarian cancer growth, cell-based, BGB or cisplatin combinations (AID 1671459); details: UWB1.289 BRCA1 ovarian carcinoma, drug combinations, stronger effect = higher value
[14] = human astrocyte viability loss, single and combined drugs, cytotoxicity control for chromothriptic childhood tumor combination screen, cell-based, BGB or cisplatin IC20 combos (AID 1671460); details: Human astrocytes, drug combinations, stronger effect = higher value;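 further: cells exposed to compounds for 96 hours before viability readout; 0% = vehicle and 100% = killing control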
[15] = growth inhibition of BT084 medulloblastoma cells, cell-based, ICGC_MB145, cisplatin and BGB IC40 combos (AID 1671461); details: drug combinations, stronger effect = higher value;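 further: cells exposed to drugs for 96 hours; 0% = vehicle DMSO and 100% = high DMSO full killing control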
[16] = growth inhibition of RCMB18 medulloblastoma cells, cell-based, cisplatin and BGB IC40 combos (AID 1671462); details: stronger effect = higher value;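 further: cells exposed to compound for four days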
[17] = growth inhibition of CRL1545 osteosarcoma cells, cell-based, cisplatin and BGB IC20 combos (AID 1671464); details: stronger effect = higher value;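 further: cells exposed to compound for 96 hours before readout; 0% = vehicle DMSO and 100% = high DMSO killing control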
[18] = measured here: combination with BGB IC40, at 0.05 µM
[19] = measured here: with BGB IC20 combination, at 0.5 µM
[20] = measured here: with cisplatin IC20 combination, at 0.5 µM
[21] = measured here: combination with cisplatin, at 0.5 µM
[22] = measured here: combination with cisplatin, at 5 µM

What does the source list for `CC1CN(c2c(F)c(N)c3c(=O)c(C(=O)O)cn(C4CC4)c3c2F)CC(C)N1` (centres undefined)?
fold change ([1]; stronger effect = lower value, cell number ratio, induced over uninduced): 0.949 (inactive); fold change ([1]; measured here: relative caspase fold change +Dox/-Dox): 1.47; cell count ([1]; measured here: total cells with miR-34 induction, stronger effect = lower value): 8380; cell count ([1]; measured here: total cells without miR-34 induction): 8840; z-score ([2]; MELAS cybrid survival, CellTiter-Glo 48 h, stronger effect = higher value): -0.385 (inactive); z-score ([2]; Rieske KO mouse fibroblast survival, CellTiter-Glo 72 h): 0.474; inhibition ([3]; at 0.5 µM, stronger effect = higher value): -8.35% (inactive); inhibition ([3]; measured here: combination with BGB IC20, at 0.005 µM): -4.46%; inhibition ([3]; measured here: combination with BGB IC40, at 0.005 µM): -31.5%; inhibition [3, 18]: -15.2%; inhibition ([3]; measured here: combination with cisplatin, at 0.5 µM, stronger effect = higher value): -6.19%; inhibition ([3]; measured here: combination with cisplatin, at 5 µM, stronger effect = higher value): -16.6%; inhibition ([4]; BGB combo, at 5 µM): 12%; inhibition ([4]; at 0.5 µM): -0.91% (inactive); inhibition ([4]; cisplatin combo, at 5 µM): -6.01%; inhibition [4, 19]: 11.5%; inhibition [4, 20]: -1.5%; inhibition ([4]; single agent, at 5 µM): 6.32%; inhibition ([5]; BGB IC20 combo, at 0.005 µM): -1.67%; inhibition ([5]; BGB IC40 combo, at 0.005 µM): 11%; inhibition ([5]; BGB IC40 combo, at 0.05 µM): -1.88%; inhibition ([5]; at 0.5 µM): 7.87% (inactive); inhibition ([5]; cisplatin combo, at 0.05 µM): -1.88%; inhibition ([5]; cisplatin combo, at 0.5 µM): 11.3%; inhibition ([5]; cisplatin combo, at 5 µM): 13.8%; inhibition ([5]; measured here: 5 uM single agent, at 5 µM): -29.6%; inhibition ([6]; at 0.5 µM): -11.6% (inactive); inhibition [6, 18]: 17.7%; inhibition [6, 21]: -11.6%; inhibition [6, 22]: 6.53%; inhibition ([7]; at 0.5 µM): -1.44% (inactive); inhibition ([7]; measured here: with BGB IC20, at 0.5 µM): -7.64%; inhibition ([7]; measured here: with BGB IC20, at 5 µM): 3.84%; inhibition ([7]; measured here: with cisplatin IC20, at 0.5 µM): -9.9%; inhibition ([7]; measured here: with cisplatin IC20, at 5 µM): -0.774%; inhibition ([7]; single agent, at 5 µM): 7.58%; inhibition ([8]; at 0.5 µM): 10.8% (inactive); inhibition ([8]; measured here: combination with BGB at IC20, at 0.5 µM): -2.31%; inhibition ([8]; measured here: combination with cisplatin at IC20, at 0.5 µM): 38.8%; inhibition ([9]; at 0.5 µM): -2.01% (inactive); inhibition ([9]; measured here: combo with BGB at IC20, at 0.5 µM): -4.41%; inhibition ([9]; measured here: combo with cisplatin at IC20, at 0.5 µM): 2.33%; inhibition ([10]; at 0.5 µM): 8.04% (inactive); inhibition ([10]; measured here: inhibition with BGB combination, at 0.05 µM): 0.724%; inhibition ([10]; measured here: inhibition with cisplatin combination, at 0.05 µM): -2.03%; inhibition ([11]; at 0.5 µM): -6.3% (inactive); inhibition [11, 21]: -7.26%; inhibition [11, 22]: 2.01%; inhibition ([12]; at 0.5 µM): -9.1% (inactive); inhibition ([12]; measured here: BGB combination, at 0.5 µM): -2.77%; inhibition ([12]; measured here: BGB combination, at 5 µM): -17.3%; inhibition ([12]; measured here: cisplatin combination, at 0.5 µM): -22.6%; inhibition ([12]; measured here: cisplatin combination, at 5 µM): -5.2%; inhibition ([13]; BGB combination, concentration series, at 5 µM): 10.9%; inhibition ([13]; at 0.5 µM): 7.45% (inactive); inhibition ([13]; cisplatin combination, concentration series, at 5 µM): 7.13%; inhibition ([14]; at 0.5 µM): -1.22% (inactive); inhibition ([14]; measured here: combo with BGB IC20, at 0.5 µM): 2.7%; inhibition ([14]; measured here: combo with cisplatin IC20, at 0.5 µM): -10.7%; inhibition ([15]; at 0.5 µM): -22.6% (inactive); inhibition ([15]; cisplatin combination, at 0.5 µM): -28.7%; inhibition ([15]; cisplatin combination, at 5 µM): -70.7%; inhibition ([15]; measured here: BGB IC40 combination 0.05 uM, at 0.05 µM): 2.3%; inhibition ([15]; single agent, at 5 µM): -7.96%; inhibition ([16]; at 0.5 µM): -6.55% (inactive); inhibition ([16]; cisplatin combo, at 5 µM): 2%; inhibition ([16]; measured here: BGB IC40 combination, at 0.05 µM): 11.2%; inhibition [16, 21]: -22.2%; inhibition ([16]; single agent, at 5 µM): -18.8%; inhibition ([17]; at 0.5 µM): -2.34% (inactive); inhibition [17, 19]: 14.7%; inhibition [17, 20]: -10.9%; inhibition ([17]; single agent, at 0.05 µM): 39.2%; inhibition ([17]; single agent, at 5 µM): 26.7%
